System: MV4-11
Experiment: CellTox Green cytotoxicity fluorescence relative to DMSO vehicle (fold of vehicle RFU); higher = more cell death (loss of membrane integrity), active = 2 or more
Method: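 Paediatric AML cell lines (MV4-11, CMK, Kasumi-1; 4x10^4 cells/well, 96-well) treated with single compounds from the Selleckchem apoptosis library at 0.01, 0.1 and 1 µM. Cytotoxicity was read with CellTox Green (RFU, Ex 485/Em 520) at 24, 48 and 72 h and normalised to the 0.1% DMSO vehicle. Normalised RFU >= 2 was taken as a successful, cell-killing treatment.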

Measured: CellTox Green cytotoxicity fluorescence

COc1ccc(CCNCc2ccc(OCc3ccc(Cl)nc3)c(OC)c2)cc1OC
inactive: 0.01 µM, 24 h 0.971 | 0.01 µM, 48 h 0.978 | 0.01 µM, 72 h 0.996 | 0.1 µM, 24 h 0.949 | 0.1 µM, 48 h 0.961 | 0.1 µM, 72 h 0.967 | 1 µM, 24 h 0.953 | 1 µM, 48 h 0.949 | 1 µM, 72 h 0.945

CCCCCCCCCCCC1=C(O)C(=O)C=C(O)C1=O [Embelin]
inactive: 0.01 µM, 24 h 1.01 | 0.01 µM, 48 h 1 | 0.01 µM, 72 h 1 | 0.1 µM, 24 h 1 | 0.1 µM, 48 h 0.999 | 0.1 µM, 72 h 1 | 1 µM, 24 h 1.02 | 1 µM, 48 h 1 | 1 µM, 72 h 1.01

COCC[n+]1c2c(n(Cc3cnccn3)c1C)C(=O)c1ccccc1C2=O [Sepantronium Bromide]
active: 0.1 µM, 72 h 2.14 | 1 µM, 48 h 2.26 | 1 µM, 72 h 2.48
inactive: 0.01 µM, 24 h 0.95 | 0.01 µM, 48 h 0.938 | 0.01 µM, 72 h 0.957 | 0.1 µM, 24 h 1.02 | 0.1 µM, 48 h 1.83 | 1 µM, 24 h 1.35

CC(C)c1cc2c(N3CCN(C4=NCC(C)(C)S4)CC3)ncnc2s1 [MI-3 (Menin-MLL Inhibitor)]
inactive: 0.01 µM, 24 h 0.931 | 0.01 µM, 48 h 0.933 | 0.01 µM, 72 h 0.927 | 0.1 µM, 24 h 0.883 | 0.1 µM, 48 h 0.889 | 0.1 µM, 72 h 0.876 | 1 µM, 24 h 0.961 | 1 µM, 48 h 0.951 | 1 µM, 72 h 0.95

O=C1C(=O)N(Cc2ccc(Cl)c(Cl)c2)c2ccccc21 [Apoptosis Activator 2]
inactive: 0.01 µM, 24 h 0.971 | 0.01 µM, 48 h 0.978 | 0.01 µM, 72 h 0.98 | 0.1 µM, 24 h 1.02 | 0.1 µM, 48 h 1.03 | 0.1 µM, 72 h 1.02 | 1 µM, 24 h 1.02 | 1 µM, 48 h 1.13 | 1 µM, 72 h 1.13

From the supplement of paper PMC7595190
